From PubChem
DT40 TDP1 no CPT: qHTS for Inhibitors of human tyrosyl-DNA phosphodiesterase 1 (TDP1): qHTS in cells in absence of CPT. AID 686978, 2013. Potency, µM (top dose mostly 46.2 µM), usual class: inhibitors. hit rate 15% among 420,000. DT40 Tdp1-/- hTDP1 cells, no CPT, ATP luminescence, 48 h; also: nearly all actives have a fitted effect of over 55% in size
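Seeded 400 DT40-hTDP1 cells/well (vehicle DMSO, no 20 nM CPT); pinned compounds; ≥48 hr at 37 °C; CellTiter-Glo luminescence as viability measure.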
HT1080-NT tox: kills 2HG-producing HT-1080-NT fibrosarcoma cells; Potency, µM (top dose mostly 46.1 µM), most hits filed as cytotoxic; hit rate 1.6% among 360,000; HT-1080-NT fibrosarcoma viability, CellTiter-Glo ATP luminescence, 48 h;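 also: NT is the 2HG producing partner of a matched IDH1 knockdown line; nearly all actives have a fitted effect of over 55% in size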
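Compounds were tested in concentration-response format on HT-1080-NT cells for 48 hours at 37 degrees C. Cell viability came from CellTiter-Glo luminescence; curves were classified by r2, response magnitude and activity.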
IL1B secr inh: inflammasome signaling inhibition, IL-1 beta readout. activity change, % at 57.5 µM. AID 743279. THP-1 LPS/ATP IL-1B secretion, AlphaLISA, 16 h; hits give low values. hit rate 4.7% among 360,000; in the data active = activity change below about -50%; inconclusive = mostly about -30% to -49%
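Secreted IL-1B measured by AlphaLISA bead assay after 16 h compound exposure of THP-1 cells; compounds (final up to 57.5 uM) added 1 h before LPS (250 ng/mL) and ATP (1.25 mM) stimulation; lower signal means less secretion.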
TDP1 cell CPT: growth inhibition of DT40 Tdp1-/-;hTDP1 cells with camptothecin (screen for TDP1 inhibitors); hit rate 12% among 420,000; Potency, µM (top dose mostly 46.2 µM), usual class: inhibitors; chicken DT40 Tdp1-/-;hTDP1 cells + 20 nM CPT, ATP luminescence, 48 h; AID 686979; also: nearly all actives have a fitted effect of over 55% in size
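Chicken DT40 Tdp1-/- cells stably complemented with human TDP1 were seeded at 400 cells/well in medium containing 20 nM camptothecin, exposed to pin-transferred compounds, and grown at 37 °C for at least 48 hr. Viability was read as ATP luminescence.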
ALOX12 inh: inhibitors of human 12S-lipoxygenase ALOX12 | Potency, µM (titrated, usually from 108 µM), hits mostly inhibitors | P18054 | AID 1671190 | hit rate 1.1% among 580,000 | purified 12hLO, xylenol orange hydroperoxide absorbance
Target sequence (P18054 whole entry, looked up): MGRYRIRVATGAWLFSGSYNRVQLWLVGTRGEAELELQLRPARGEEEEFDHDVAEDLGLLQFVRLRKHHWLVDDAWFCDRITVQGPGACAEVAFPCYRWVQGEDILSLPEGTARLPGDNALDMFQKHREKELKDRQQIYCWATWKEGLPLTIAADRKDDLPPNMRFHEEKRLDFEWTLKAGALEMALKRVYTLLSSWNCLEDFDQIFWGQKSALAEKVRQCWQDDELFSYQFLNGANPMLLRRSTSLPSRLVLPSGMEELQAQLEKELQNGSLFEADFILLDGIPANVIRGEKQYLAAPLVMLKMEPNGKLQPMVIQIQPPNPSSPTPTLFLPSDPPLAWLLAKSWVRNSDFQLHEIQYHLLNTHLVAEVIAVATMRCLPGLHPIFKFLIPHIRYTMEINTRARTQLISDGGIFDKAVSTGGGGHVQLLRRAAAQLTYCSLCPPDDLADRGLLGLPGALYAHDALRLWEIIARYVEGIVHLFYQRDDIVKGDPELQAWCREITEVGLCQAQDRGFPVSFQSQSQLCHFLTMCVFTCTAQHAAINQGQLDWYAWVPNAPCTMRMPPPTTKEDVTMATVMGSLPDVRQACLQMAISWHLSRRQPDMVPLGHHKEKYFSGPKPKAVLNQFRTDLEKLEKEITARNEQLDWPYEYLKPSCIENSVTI
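Purified human 12hLO at 150 nM in 25 mM Hepes, 0.01% Triton X-100, pH 7.0, preincubated 15 min at room temperature with compound. Reaction started with 40 uM arachidonic acid, 30 min at room temperature. Hydroperoxide measured by Fe-xylenol orange, 573/405 nm absorbance ratio.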
HT1080 IDH1KD tx: toxicity to HT-1080 IDH1 knockdown cells (counter line). HT-1080 IDH1 knockdown viability, ATP luminescence, 48 h. hit rate 2% among 360,000. Potency, µM (top dose mostly 46.1 µM), most hits filed as cytotoxic
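Cytotoxicity counter-line: IDH1KD HT-1080, 48 h, CellTiter-Glo. Curves classed by r2, magnitude and activity.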
A number is an active result; . = inactive; ? = inconclusive; / = no result shown; [ ] = remark or other dose. The entries come from a sample that favours hits as a whole. Unless noted, calls follow the shape of the dose curve; as a rule, active = well fitted curve in the direction sought with a large enough effect; inconclusive = small, poorly fitted or top-dose-only effect, or another doubt; inactive = no such curve, though single readings can be large; an effect the other way counts as inactive or inconclusive.

SMILES | DT40 TDP1 no CPT | HT1080-NT tox | IL1B secr inh | TDP1 cell CPT | ALOX12 inh | HT1080 IDH1KD tx
C=CCNC(=O)N(C)Cc1ccc(C(N)=O)cc1 | / | / | / | / | . | /
CC1CCC(NC(=O)CCc2cn(Cc3ccccc3Cl)c3ccccc23)CC1 (stereo not drawn) | ? | / | / | ? | . | /
CC(C)(CNC(=O)COc1ccccc1Cc1ccccc1)N1CCOCC1 | ? | . | -59 | ? | ? | .
Cc1noc(C)c1C(=O)N1CCC2(CC1)CN(C(=O)N(C)C)Cc1ccccc1O2 | / | / | / | / | .[6.33 µM] | /
O=C(C1CCN(Cc2ccc(F)cc2)CC1)N(CCc1ccccc1)Cc1ccccc1 | 16µM | . | -89 | 23µM | ? | .
C=C(C)Cn1c2ccc(NC(=O)NCC)cc2c(=O)n1C | . | . | . | . | . | .
CCOc1ccc(S(=O)(=O)N(C)c2ccc(OCC(=O)NCC3CCCCC3)cc2)cc1 | 20.6µM | . | ? | 16.4µM | . | .
CC1(C(=O)NCCc2ccccc2)Cc2c(-c3ccc4c(c3)OCO4)ccnc2O1 (stereo not drawn) | 2.91µM | ? | . | ? | . | ?
COc1cccc(OC)c1C(=O)Nc1nc2c(s1)CCc1ccccc1-2 | . | / | / | . | . | /
COc1ccc2[nH]c(=O)c(CN(Cc3cccs3)S(=O)(=O)c3c(C)ccc4nsnc34)cc2c1 | 18.4µM | . | ? | 4.11µM | . | ?
COCCNC(=O)C1COC2(CCN(C(=O)c3ccccc3Cl)CC2)N1C(=O)c1ccccc1C (stereo not drawn) | / | / | / | / | . | /
C=CCCC(=O)N1CCCC(Cc2cccc(Cl)c2)(C(=O)OCC)C1 (stereo not drawn) | ? | . | -56 | ? | ? | .
COc1ccc2c(C(=O)NCc3ccc4c(c3)OCO4)c(-c3ccc(S(C)(=O)=O)cc3)sc2c1 | 16µM | . | . | 23µM | . | .
COc1cc2c(cc1OC)C(C)N(C(=O)c1cc3c(s1)-c1c(C)cccc1OC3)CC2 (stereo not drawn) | 16.4µM | . | . | ? | . | ?
Cc1ccc(C2=NN(C(=O)Cn3nnc(-c4ccc(C(N)=O)cc4)n3)C(c3ccco3)C2)cc1 (stereo not drawn) | / | / | / | / | 28µM | /
CC1CCCN(CCCNC(=O)CN2C(=O)CSc3ccc(S(=O)(=O)N4CCOCC4)cc32)C1 (stereo not drawn) | . | . | . | . | . | .
S=C(NCCc1ccccc1)Nc1c(Cl)cccc1Cl | 23µM | . | -64 | ? | ? | .
Cc1ccccc1NC(=O)C1CCN(c2cc(-c3ccccc3)nc3ncnn23)CC1 | 21µM | . | ? | 15µM | . | .
COc1ccc(C(=O)Nc2ccc3nc(SCC(=O)N4CCc5ccccc54)sc3c2)cc1 | 5.2µM | / | / | 2.9µM | . | /
COc1ccc(C(=O)NCCCNC(=O)c2cccnc2)cc1OC | . | . | . | . | . | .
O=C(Cc1c(F)c(F)c(F)c(F)c1F)Nc1nc(-c2ccccc2)cs1 | 16.4µM | ? | -79.3 | ? | . | 16.4µM
Cc1nc2scc(-c3ccccc3)c2c(=O)o1 | . | . | . | . | . | .
Cc1cccc(NC(=O)CCc2c[nH]c3ccccc23)c1 | / | / | / | / | . | /
CN(C)CCCN(C(=O)c1ccc(S(=O)(=O)N2CCCCC2)cc1)c1nc2cc3c(cc2s1)OCO3 | ? | . | -63 | 23µM | . | .
O=C(CN1C(=O)COc2ccc(S(=O)(=O)N3CCCC3)cc21)N1CCN(c2ccc(Cl)cc2)CC1 | / | / | / | / | . | /
SMILES | DT40 TDP1 no CPT | HT1080-NT tox | IL1B secr inh | TDP1 cell CPT | ALOX12 inh | HT1080 IDH1KD tx
COC(=O)c1ccc(OS(=O)(=O)c2ccc(NC(C)=O)cc2)cc1 | ? | . | . | 11.6µM | . | .
CC(=O)c1c(C(C)=O)c(C)n(-c2nc(-c3ccc(Br)cc3)c(C)s2)c1C | 16µM | . | . | 18µM | . | .
CCC(C(=O)O)N1C(=O)/C(=C/C(C)=C/c2ccccc2)SC1=S (stereo not drawn) | . | . | . | . | ? | .
CC(C)(CN1CCN(Cc2ccccc2)CC1)NS(=O)(=O)c1ccccc1 | ? | . | . | ? | . | .
Cc1cc(C(=O)N[C@H](c2ccccc2)[C@@]2(C)C[C@@H]2[C@@H](C)C(=O)Nc2ccc3ccccc3c2)n(C)n1 | 23µM | . | . | ? | ? | .
Cc1cc(F)ccc1S(=O)(=O)Nc1ccccc1C(=O)Nc1ccccc1-c1nc2ccccc2[nH]1 | 7.31µM | ? | -78.7 | 5.8µM | / | ?
CCOC(=O)N1CCN(C(=O)c2cc(Cn3nc(C)cc3C)[nH]n2)CC1 | / | / | / | / | . | /
CCOc1ccc(CNCCc2ccc(S(N)(=O)=O)cc2)cc1 | ? | . | . | ? | . | .
COc1ccccc1C(=O)Nc1c(C(=O)N2CCN(c3ccccc3F)CC2)oc2ccccc12 | 16µM | / | / | 16µM | . | /
CC(C)c1ccccc1NC(=O)Cn1c(/C=C/c2ccccc2)nc2ccccc21 | ? | ? | . | 18µM | / | .
Nc1nnc(SCC(=O)N(C2CCCCC2)C2CCCCC2)s1 | / | / | / | / | . | /
COc1ccc(C(=O)Nc2ccc(C)c3ncccc23)c(OC)c1 | / | / | / | / | . | /
O=C(O)CCCCCN1C(=O)/C(=C\c2cn(-c3ccccc3)nc2-c2cccs2)SC1=S | . | . | . | ? | ? | .
CCN1CCN(c2cc(C)c3cc(NC(=S)N4CC(C)CC(C)C4)ccc3n2)CC1 (stereo not drawn) | ? | ? | -89 | ? | ? | 16µM
Cc1ccc(-c2cn3c(n2)sc2cc(C(=O)NCCCN4CCCCCC4)ccc23)cc1 | 1.6µM | / | / | 1.6µM | ? | /
COc1cc(/C=C(/C#N)c2ccccn2)ccc1OCc1cccc(C(F)(F)F)c1 | / | / | / | / | 6.3µM | /
Cn1cncc1-c1nnc([C@H]2CCN(Cc3ccc(Cl)cc3)C2)o1 | / | / | / | / | . | /
CCOC(=O)N1CCN(c2cc(N3CCN(CC)CC3)c(F)cc2[N+](=O)[O-])CC1C (stereo not drawn) | ? | . | ? | 21µM | . | ?
COc1cc(/C=C(\C#N)c2ccccn2)ccc1OCC(=O)Nc1cccc(C(F)(F)F)c1 | . | . | . | . | . | .
COc1ccc(N2C[C@H](Cc3ccccc3)[C@@H](CC(=O)Nc3ccccc3)C2=O)cc1 | 20.6µM | . | . | ? | . | .
COc1cc(Cl)c(C)cc1NC(=O)CSc1ccccc1 | . | . | . | . | . | .
Clc1cc(Cl)cc(OCc2cc(-c3ccco3)on2)c1 | / | / | / | / | . | /
CC1O[C@@H](O[C@@H]2C(O)C[C@H](O[C@@H]3C(O)C[C@@H](OC4CC[C@@]5(C)C6CC(O)[C@@]7(C)C(C8=CC(=O)OC8)CC[C@@]7(O)C6CC[C@@H]5C4)OC3C)OC2C)CC(O)[C@H]1O (stereo partly drawn) | 1.84µM | / | / | 3.26µM | / | /
CCOc1ccc(CN(C)c2nc(-c3cccnc3)nc3ccccc23)cc1OC | ? | . | -93.0 | 13µM | . | ?
CN(Cc1ccc(-c2ccccc2)cc1)Cc1ccnn1C | / | / | / | / | . | /
CCOc1ccc(-c2cc(C(=O)Nc3ccc(C)c(NS(C)(=O)=O)c3)[nH]n2)c(C)c1 | ? | . | . | 18µM | . | ?
COc1cc2c(cc1OC)C(COc1ccc(F)cc1)N(C(=O)Cc1ccccc1)CC2 (stereo not drawn) | ? | / | / | ? | . | /
CCN1C(=O)c2ccccc2Sc2ccc(C(=O)NCCCN(CC(C)C)CC(C)C)cc21 | 16µM | . | -65 | 15µM | . | .
COc1ccc(/C=C2\N=C(C(C)(C)C)OC2=O)c(OC)c1 | 8.2µM | . | . | 7.3µM | . | .
